Assay results published in PMC7862700, “An all-to-all approach to the identification of sequence-specific readers for epigenetic DNA modifications on cytosine”.

How the values were obtained:
Assay in all cases: DAPPL (digital affinity profiling via proximity ligation, sequencing); 10 mM Tris-HCl pH 7.5, 50 mM NaCl, 1 mM DTT, 4% glycerol, room temperature, 30 min; GST-TFs on glutathione beads, 16-mer random dsDNA library, 0.1% formaldehyde crosslink after washing; high values mean tight binding
FLI1 = biological target: T1, FLI1 (Homo sapiens, UniProt Q01543 1-452); settings: protein: recombinant; tags: N-terminal GST; dsDNA, one strand shown
T1 sequence: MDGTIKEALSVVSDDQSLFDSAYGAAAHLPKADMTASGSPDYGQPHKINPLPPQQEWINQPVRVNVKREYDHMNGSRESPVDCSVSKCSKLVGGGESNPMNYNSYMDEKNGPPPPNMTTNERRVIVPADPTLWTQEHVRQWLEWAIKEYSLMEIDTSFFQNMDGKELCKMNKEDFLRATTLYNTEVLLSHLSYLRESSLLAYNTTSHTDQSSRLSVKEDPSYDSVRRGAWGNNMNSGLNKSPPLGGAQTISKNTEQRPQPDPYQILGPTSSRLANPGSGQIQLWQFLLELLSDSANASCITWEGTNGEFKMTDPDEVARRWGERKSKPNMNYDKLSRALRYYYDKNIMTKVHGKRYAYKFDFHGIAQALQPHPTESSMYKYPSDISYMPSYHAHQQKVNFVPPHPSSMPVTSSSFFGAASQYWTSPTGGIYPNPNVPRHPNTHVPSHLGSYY
Method in brief: (§1)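 Pools of DNA-barcoded human transcription factors, expressed in yeast as GST fusions on glutathione beads and combined with a tag-only sample, were incubated with 200 nmole of a 16-mer random double-stranded DNA library. Incubation took 30 min at room temperature in Tris/NaCl/DTT/glycerol buffer and was followed by washing, 0.1% formaldehyde crosslinking, proximity ligation (BsaI/T4 ligase, 1 h, 37 °C), PCR amplification and sequencing on an Illumina NextSeq500. Binding signal is the ratio of a hexamer's read frequency for a factor to its frequency for the tag-only sample.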

ELK1 = biological target: T2, ELK1 (Homo sapiens, UniProt P19419 1-428); settings: protein: recombinant; tags: N-terminal GST; dsDNA, one strand shown
T2 sequence: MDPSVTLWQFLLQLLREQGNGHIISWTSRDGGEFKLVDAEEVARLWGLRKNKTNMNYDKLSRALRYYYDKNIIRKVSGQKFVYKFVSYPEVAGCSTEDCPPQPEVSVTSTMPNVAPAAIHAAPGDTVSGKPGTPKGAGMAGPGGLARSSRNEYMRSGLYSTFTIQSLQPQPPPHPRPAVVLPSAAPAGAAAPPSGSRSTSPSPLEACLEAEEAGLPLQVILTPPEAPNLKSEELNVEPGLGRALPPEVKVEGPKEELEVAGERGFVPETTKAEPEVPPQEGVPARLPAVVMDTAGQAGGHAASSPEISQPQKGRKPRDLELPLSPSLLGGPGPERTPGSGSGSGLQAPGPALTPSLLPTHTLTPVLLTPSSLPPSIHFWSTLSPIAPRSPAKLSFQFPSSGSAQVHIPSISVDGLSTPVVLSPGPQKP
Method in brief: as §1

GABPA = biological target: T3, GABPA (Homo sapiens, UniProt Q06546 1-454); settings: protein: recombinant; tags: N-terminal GST; dsDNA, one strand shown
T3 sequence: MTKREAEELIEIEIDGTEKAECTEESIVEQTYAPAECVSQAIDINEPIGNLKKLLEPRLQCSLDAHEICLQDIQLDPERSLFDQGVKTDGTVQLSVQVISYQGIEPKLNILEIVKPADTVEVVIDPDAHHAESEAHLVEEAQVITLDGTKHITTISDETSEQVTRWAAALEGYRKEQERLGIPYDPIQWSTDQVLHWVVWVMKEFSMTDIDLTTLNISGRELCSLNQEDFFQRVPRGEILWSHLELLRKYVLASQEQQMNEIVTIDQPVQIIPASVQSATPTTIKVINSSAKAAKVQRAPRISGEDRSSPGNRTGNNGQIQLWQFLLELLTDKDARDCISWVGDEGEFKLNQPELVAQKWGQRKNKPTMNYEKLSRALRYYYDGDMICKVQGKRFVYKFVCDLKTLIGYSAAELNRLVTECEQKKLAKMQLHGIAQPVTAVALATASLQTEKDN
Method in brief: as §1

ERG = biological target: T4, ERG (Homo sapiens, UniProt P11308 1-479); settings: protein: recombinant; tags: N-terminal GST; dsDNA, one strand shown
T4 sequence: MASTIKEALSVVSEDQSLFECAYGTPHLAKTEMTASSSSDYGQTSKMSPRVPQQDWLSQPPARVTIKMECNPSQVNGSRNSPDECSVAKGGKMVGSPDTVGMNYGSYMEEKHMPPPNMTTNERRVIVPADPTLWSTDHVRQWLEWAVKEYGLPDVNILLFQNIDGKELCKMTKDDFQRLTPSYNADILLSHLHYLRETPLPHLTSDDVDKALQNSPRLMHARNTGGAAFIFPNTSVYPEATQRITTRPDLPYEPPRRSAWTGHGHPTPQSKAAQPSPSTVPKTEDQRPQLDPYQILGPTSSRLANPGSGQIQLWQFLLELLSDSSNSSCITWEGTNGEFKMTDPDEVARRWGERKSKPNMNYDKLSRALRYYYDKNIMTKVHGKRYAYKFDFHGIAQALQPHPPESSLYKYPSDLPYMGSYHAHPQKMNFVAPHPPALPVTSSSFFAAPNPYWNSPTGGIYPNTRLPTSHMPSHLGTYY
Method in brief: as §1

ELF1 = ELF1 (Homo sapiens, UniProt P32519 1-619); settings: protein: recombinant; tags: N-terminal GST; dsDNA, one strand shown
Method in brief: as §1

EHF = biological target: T5, EHF (Homo sapiens, UniProt Q9NZC4 1-300); settings: protein: recombinant; tags: N-terminal GST; dsDNA, one strand shown
T5 sequence: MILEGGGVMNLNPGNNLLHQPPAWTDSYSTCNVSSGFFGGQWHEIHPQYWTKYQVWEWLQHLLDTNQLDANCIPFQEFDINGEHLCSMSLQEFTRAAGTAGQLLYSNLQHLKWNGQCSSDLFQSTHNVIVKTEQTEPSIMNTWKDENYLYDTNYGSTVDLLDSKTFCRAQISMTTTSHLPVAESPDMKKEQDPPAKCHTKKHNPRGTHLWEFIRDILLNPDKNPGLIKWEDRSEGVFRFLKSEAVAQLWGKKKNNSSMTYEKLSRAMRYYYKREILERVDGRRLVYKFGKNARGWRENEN
Method in brief: as §1

SPI1 = SPI1 (Homo sapiens, UniProt P17947 1-270); settings: protein: recombinant; tags: N-terminal GST; dsDNA, one strand shown
Method in brief: as §1

SPIB = SPIB (Homo sapiens, UniProt Q01892 1-262); settings: protein: recombinant; tags: N-terminal GST; dsDNA, one strand shown
Method in brief: as §1

ELK3 = biological target: T6, ELK3 (Homo sapiens, UniProt P41970 1-407); settings: protein: recombinant; tags: N-terminal GST; dsDNA, one strand shown
T6 sequence: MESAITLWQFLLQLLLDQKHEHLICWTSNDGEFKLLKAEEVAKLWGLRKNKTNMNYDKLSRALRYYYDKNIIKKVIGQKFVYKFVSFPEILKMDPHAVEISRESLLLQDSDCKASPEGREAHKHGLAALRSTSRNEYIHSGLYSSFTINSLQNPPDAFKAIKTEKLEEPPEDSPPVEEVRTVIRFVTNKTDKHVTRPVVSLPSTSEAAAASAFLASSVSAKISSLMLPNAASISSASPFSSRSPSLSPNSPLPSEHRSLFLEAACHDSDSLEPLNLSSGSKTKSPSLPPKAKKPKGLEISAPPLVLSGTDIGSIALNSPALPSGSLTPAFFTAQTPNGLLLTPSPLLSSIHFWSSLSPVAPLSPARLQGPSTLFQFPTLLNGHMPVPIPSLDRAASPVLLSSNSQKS
Method in brief: as §1

FEV = biological target: T7, FEV (Homo sapiens, UniProt Q99581 1-238); settings: protein: recombinant; tags: N-terminal GST; dsDNA, one strand shown
T7 sequence: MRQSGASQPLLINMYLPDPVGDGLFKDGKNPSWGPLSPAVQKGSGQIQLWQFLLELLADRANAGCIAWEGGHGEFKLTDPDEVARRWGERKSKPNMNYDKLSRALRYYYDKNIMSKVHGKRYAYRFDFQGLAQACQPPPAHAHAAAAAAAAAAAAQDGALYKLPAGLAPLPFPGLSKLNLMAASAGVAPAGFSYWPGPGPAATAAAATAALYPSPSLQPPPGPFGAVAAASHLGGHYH
Method in brief: as §1

ETV5 = ETV5 (Homo sapiens, UniProt P41161 1-510); settings: protein: recombinant; tags: N-terminal GST; dsDNA, one strand shown
Method in brief: as §1

HSF1 = HSF1 (Homo sapiens, UniProt Q00613 1-529); settings: protein: recombinant; tags: N-terminal GST; chain copies: 3; dsDNA, one strand shown
Method in brief: as §1

SPIC = biological target: T8, SPIC (Homo sapiens, UniProt Q8N5J4 1-248); settings: protein: recombinant; tags: N-terminal GST; dsDNA, one strand shown
T8 sequence: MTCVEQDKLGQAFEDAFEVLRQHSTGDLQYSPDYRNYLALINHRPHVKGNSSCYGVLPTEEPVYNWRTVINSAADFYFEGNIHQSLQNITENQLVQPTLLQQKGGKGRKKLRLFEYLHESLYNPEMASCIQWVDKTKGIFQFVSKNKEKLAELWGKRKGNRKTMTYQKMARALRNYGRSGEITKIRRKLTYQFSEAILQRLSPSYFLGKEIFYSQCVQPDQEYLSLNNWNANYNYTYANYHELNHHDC
Method in brief: as §1

ELF4 = ELF4 (Homo sapiens, UniProt Q99607 1-663); settings: protein: recombinant; tags: N-terminal GST; dsDNA, one strand shown
Method in brief: as §1

ELK4 = biological target: T9, ELK4 (Homo sapiens, UniProt P28324-2 1-405); settings: protein: recombinant; tags: N-terminal GST; dsDNA, one strand shown
T9 sequence: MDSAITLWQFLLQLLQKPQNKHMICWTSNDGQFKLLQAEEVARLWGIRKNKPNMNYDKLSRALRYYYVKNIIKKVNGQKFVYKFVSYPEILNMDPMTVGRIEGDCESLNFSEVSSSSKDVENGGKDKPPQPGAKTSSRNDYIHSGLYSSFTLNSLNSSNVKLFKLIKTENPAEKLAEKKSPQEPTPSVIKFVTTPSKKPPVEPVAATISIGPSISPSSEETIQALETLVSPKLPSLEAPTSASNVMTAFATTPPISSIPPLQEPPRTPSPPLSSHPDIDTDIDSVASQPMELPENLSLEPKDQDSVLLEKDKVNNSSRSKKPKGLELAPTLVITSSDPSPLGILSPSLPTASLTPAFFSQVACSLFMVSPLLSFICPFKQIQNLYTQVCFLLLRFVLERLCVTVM
Method in brief: as §1

ETV2 = biological target: T10, ETV2 (Homo sapiens, UniProt O00321 1-342); settings: protein: recombinant; tags: N-terminal GST; dsDNA, one strand shown
T10 sequence: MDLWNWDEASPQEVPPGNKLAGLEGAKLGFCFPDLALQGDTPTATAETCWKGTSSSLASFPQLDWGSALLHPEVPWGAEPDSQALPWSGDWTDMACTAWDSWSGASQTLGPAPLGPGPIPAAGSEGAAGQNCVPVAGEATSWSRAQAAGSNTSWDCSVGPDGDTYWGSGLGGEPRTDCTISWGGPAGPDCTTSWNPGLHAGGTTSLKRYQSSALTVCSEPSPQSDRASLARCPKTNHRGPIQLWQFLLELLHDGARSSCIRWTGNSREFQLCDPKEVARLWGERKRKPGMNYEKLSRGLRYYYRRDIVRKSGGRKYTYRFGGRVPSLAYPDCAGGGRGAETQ
Method in brief: as §1

ELF3 = biological target: T11, ELF3 (Homo sapiens, UniProt P78545 1-371); settings: protein: recombinant; tags: N-terminal GST; dsDNA, one strand shown
T11 sequence: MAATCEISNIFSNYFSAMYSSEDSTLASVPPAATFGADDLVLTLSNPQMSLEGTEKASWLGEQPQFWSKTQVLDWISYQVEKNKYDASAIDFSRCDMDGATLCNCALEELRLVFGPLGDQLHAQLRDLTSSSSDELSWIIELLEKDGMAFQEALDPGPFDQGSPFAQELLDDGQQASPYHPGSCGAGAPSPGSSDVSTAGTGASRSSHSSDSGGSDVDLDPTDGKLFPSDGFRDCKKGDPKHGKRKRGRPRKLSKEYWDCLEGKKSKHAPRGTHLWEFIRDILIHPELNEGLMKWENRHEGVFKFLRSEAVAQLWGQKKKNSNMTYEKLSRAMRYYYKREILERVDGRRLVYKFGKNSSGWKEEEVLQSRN
Method in brief: as §1

CRX = CRX (Homo sapiens, UniProt O43186 1-299); settings: protein: recombinant; tags: N-terminal GST; dsDNA, one strand shown
Method in brief: as §1

ETV1 = ETV1 (Homo sapiens, UniProt P50549 1-477); settings: protein: recombinant; tags: N-terminal GST; dsDNA, one strand shown
Method in brief: as §1

HSF1, sequence (Q00613 whole entry): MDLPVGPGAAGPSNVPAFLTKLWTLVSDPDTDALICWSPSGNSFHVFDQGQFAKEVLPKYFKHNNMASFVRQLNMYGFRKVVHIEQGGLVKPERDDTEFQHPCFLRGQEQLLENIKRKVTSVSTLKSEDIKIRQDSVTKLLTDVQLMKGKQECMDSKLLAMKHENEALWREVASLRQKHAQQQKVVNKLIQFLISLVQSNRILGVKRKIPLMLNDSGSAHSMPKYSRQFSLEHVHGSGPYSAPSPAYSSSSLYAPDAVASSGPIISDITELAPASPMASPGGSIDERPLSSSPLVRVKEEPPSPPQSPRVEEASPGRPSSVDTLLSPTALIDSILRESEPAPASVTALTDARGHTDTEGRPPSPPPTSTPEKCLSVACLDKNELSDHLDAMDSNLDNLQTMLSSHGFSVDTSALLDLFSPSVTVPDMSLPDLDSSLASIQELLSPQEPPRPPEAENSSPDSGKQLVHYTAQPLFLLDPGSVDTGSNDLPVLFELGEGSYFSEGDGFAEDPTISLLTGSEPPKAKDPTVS
CRX, sequence (O43186 whole entry): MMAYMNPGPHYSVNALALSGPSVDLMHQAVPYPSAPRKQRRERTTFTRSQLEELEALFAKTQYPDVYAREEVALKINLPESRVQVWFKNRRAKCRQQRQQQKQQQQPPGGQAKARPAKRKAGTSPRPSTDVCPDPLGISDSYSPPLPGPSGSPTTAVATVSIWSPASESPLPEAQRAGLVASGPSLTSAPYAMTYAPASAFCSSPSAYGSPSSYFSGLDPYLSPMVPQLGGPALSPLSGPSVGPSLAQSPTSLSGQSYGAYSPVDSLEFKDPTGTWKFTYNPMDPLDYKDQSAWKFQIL
ELF1, sequence (P32519 whole entry): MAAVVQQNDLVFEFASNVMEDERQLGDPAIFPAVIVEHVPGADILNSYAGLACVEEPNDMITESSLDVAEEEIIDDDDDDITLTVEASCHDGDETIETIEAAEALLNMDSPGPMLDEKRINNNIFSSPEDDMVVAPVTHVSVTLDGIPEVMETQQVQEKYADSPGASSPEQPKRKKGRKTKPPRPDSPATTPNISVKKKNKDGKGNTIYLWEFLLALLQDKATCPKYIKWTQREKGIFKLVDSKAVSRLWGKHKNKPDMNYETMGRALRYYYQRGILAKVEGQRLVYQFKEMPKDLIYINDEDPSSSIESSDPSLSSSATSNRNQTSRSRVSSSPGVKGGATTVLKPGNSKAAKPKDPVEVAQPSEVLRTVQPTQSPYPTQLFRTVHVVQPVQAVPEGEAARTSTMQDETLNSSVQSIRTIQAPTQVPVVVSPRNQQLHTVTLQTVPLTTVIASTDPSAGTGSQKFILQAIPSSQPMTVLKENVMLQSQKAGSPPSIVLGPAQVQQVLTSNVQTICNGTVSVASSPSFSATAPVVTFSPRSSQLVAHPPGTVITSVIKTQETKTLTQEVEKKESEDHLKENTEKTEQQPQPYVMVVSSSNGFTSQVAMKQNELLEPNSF
ETV1, sequence (P50549 whole entry): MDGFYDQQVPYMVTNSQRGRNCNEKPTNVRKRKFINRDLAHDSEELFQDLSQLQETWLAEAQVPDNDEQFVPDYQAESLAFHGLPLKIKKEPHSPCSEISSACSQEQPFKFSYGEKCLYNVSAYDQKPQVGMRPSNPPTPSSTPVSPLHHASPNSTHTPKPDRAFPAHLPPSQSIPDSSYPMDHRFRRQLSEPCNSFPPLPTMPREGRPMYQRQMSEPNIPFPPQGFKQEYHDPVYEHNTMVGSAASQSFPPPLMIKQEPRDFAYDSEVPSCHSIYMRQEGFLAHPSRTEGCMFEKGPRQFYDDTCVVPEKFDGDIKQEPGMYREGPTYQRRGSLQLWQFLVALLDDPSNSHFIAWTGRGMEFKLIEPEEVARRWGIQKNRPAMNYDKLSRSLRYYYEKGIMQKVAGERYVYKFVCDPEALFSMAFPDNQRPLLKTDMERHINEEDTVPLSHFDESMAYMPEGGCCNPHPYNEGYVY
ELF4, sequence (Q99607 whole entry): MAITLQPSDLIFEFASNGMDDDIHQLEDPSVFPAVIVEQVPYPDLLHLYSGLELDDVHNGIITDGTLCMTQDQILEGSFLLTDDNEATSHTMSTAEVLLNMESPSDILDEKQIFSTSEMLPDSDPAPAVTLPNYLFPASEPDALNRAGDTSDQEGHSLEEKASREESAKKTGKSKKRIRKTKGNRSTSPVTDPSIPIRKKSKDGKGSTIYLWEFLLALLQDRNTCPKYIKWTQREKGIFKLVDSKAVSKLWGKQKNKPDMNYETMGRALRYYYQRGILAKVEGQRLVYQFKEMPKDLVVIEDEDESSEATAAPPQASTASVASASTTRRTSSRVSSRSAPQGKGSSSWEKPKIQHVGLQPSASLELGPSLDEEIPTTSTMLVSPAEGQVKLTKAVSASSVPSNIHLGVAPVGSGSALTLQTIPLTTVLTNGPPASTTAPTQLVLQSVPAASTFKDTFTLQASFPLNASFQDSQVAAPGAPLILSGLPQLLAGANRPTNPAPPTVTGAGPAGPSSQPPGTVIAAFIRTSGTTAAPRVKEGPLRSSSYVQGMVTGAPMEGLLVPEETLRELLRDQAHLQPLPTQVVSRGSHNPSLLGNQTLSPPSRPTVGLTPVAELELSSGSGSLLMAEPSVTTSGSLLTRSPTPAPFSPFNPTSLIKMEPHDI
SPIB, sequence (Q01892 whole entry): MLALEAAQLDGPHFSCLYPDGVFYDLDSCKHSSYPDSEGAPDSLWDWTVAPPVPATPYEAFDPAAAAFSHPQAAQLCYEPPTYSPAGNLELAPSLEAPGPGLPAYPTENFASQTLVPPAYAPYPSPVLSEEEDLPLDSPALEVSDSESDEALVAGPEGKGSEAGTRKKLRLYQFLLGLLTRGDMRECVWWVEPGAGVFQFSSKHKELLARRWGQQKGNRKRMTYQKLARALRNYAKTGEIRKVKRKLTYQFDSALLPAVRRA
ETV5, sequence (P41161 whole entry): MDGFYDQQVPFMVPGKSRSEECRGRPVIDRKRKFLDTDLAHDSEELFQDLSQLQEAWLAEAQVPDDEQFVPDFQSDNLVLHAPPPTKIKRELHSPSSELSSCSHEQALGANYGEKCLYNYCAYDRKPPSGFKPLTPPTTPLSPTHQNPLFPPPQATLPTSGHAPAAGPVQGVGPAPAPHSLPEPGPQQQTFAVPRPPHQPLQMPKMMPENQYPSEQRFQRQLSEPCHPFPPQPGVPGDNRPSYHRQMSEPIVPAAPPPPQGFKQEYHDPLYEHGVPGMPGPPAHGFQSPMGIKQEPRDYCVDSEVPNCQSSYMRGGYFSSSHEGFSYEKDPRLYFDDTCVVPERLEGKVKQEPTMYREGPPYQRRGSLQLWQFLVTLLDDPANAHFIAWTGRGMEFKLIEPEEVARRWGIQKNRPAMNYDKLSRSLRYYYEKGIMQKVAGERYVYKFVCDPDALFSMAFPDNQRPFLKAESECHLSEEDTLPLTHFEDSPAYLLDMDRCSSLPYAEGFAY

Sequence: TGCTAT
- binding signal (FLI1): 1.42 fold enrichment (6-mer frequency, TF over GST control)
- binding signal (ELK1): 1.36 fold enrichment (6-mer frequency, TF over GST control)
- binding signal (GABPA): 1.47 fold enrichment (6-mer frequency, TF over GST control)
- binding signal (ERG): 1.41 fold enrichment (6-mer frequency, TF over GST control)
- binding signal (ELF1): 1.46 fold enrichment (6-mer frequency, TF over GST control)
- binding signal (EHF): 1.49 fold enrichment (6-mer frequency, TF over GST control)
- binding signal (SPI1): 1.33 fold enrichment (6-mer frequency, TF over GST control)
- binding signal (SPIB): 1.47 fold enrichment (6-mer frequency, TF over GST control)
- binding signal (ELK3): 1.63 fold enrichment (6-mer frequency, TF over GST control)
- binding signal (FEV): 1.39 fold enrichment (6-mer frequency, TF over GST control)
- binding signal (ETV5): 1.43 fold enrichment (6-mer frequency, TF over GST control)
- binding signal (HSF1): 1.22 fold enrichment (6-mer frequency, TF over GST control)
- binding signal (SPIC): 1.37 fold enrichment (6-mer frequency, TF over GST control)
- binding signal (ELF4): 1.37 fold enrichment (6-mer frequency, TF over GST control)
- binding signal (ELK4): 1.57 fold enrichment (6-mer frequency, TF over GST control)
- binding signal (ETV2): 1.71 fold enrichment (6-mer frequency, TF over GST control)
- binding signal (ELF3): 1.6 fold enrichment (6-mer frequency, TF over GST control)
- binding signal (CRX): 1.3 fold enrichment (6-mer frequency, TF over GST control)
- binding signal (ETV1): 1.31 fold enrichment (6-mer frequency, TF over GST control)
